The nature of assay [1]: ATG_CRE_CIS: Attagene CIS-FACTORIAL HepG2 Assay for human cAMP Responsive Element (CRE) binding protein 3 (AID 2282926). As to conditions: HepG2 CRE cis-reporter, Attagene multiplexed mRNA; actives raise or lower the signal. The gist of the method:
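We dosed HepG2 cells bearing multiple cis-promoter reporter units for 24 h and measured reporter mRNA by RT-PCR with capillary electrophoresis detection. Bidirectional concentration-response fitting used DMSO as negative control.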

Assay [2] has as its target CCAAT/enhancer-binding protein beta (Homo sapiens) (UniProt P17676). Kind of assay: ATG_C_EBP_CIS: Attagene CIS-FACTORIAL HepG2 Assay for human CCAAT/Enhancer Binding Protein (C/EBP) beta (AID 2282927). As to conditions: HepG2 Attagene cis-factorial transcription factor reporter; actives raise or lower the signal. The gist of the method:
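HepG2 transiently transfected with multiplexed reporter units under cis-regulatory promoters reporting endogenous C/EBPb activity. After 24 h exposure, reporter mRNA assayed by RT-PCR, fluorescent labelling, HpaI digestion and capillary electrophoresis; bidirectional fitting versus DMSO.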

A short description of assay [3]: ATG_CMV_CIS: Attagene CIS-FACTORIAL HepG2 Assay for human CMV (Internal Marker) (AID 2282928).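 Also: endpoint acts as a background internal control marker rather than a target.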 Conditions: HepG2 CMV promoter reporter, transcription factor profiling; actives raise or lower the signal. The gist of the method:
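Cell system: HepG2, transiently transfected multiple reporter units under cis promoters. Exposure: 24 h. Detection: RT-PCR, FAM labeling, HpaI digestion, capillary electrophoresis. Analysis: bidirectional, DMSO baseline.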

Assay [4] can be described thus: ATG_DR4_LXR_CIS: Attagene CIS-FACTORIAL HepG2 Assay for human Liver X Receptor (LXR), DR4 submotif (AID 2282929). Conditions: HepG2 Attagene DR4 cis-reporter, mRNA transcription; actives raise or lower the signal. The gist of the method:
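HepG2 cells transiently transfected with cis-promoter-driven multiplexed reporter units (DR4 element) were dosed for 24 h. Reporter mRNA was quantified by RT-PCR, fluorescent primer extension, HpaI digestion and capillary electrophoresis; bidirectional fitting versus DMSO baseline.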

For assay [5], the target named is Aryl hydrocarbon receptor (Homo sapiens) (UniProt P35869). Kind of assay: ATG_Ahr_CIS: Attagene CIS-FACTORIAL HepG2 Assay for human Aryl Hydrocarbon Receptor (Ahr) (AID 2282930). As to conditions: HepG2 AhR cis-factorial reporter transcription; actives raise or lower the signal. The gist of the method:
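HepG2 cells transiently transfected with cis-element-driven multiplexed reporter units; endogenous AhR activity read as reporter mRNA 24 h after dosing, via RT-PCR, 6-FAM labelling, HpaI digestion and capillary electrophoresis. Bidirectional fit relative to DMSO.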

Assay [6] in a line: ATG_AP_1_CIS: Attagene CIS-FACTORIAL HepG2 Assay for human Activator Protein 1 (AP-1) (AID 2282931). Conditions: HepG2 Attagene cis-factorial AP-1 reporter mRNA; actives raise or lower the signal. The gist of the method:
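HepG2 cells transiently transfected with cis-element-driven multiplex reporter units; 24 h compound exposure. Reporter mRNA quantified by RT-PCR, FAM-labelled fragments resolved by capillary electrophoresis; bidirectional fit versus DMSO baseline.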

A short description of assay [7]: ATG_AP_2_CIS: Attagene CIS-FACTORIAL HepG2 Assay for human Activator Protein 2 (AP-2) (AID 2282932). As to conditions: HepG2 AP-2 cis-reporter, Attagene transcription factor profiling; actives raise or lower the signal. The gist of the method:
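Multiplexed mRNA reporter assay in HepG2: cis-regulated units report endogenous factor activity after 24 h treatment. Fluorescence from capillary electrophoresis of RT-PCR products gives the signal, with DMSO as baseline.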

The target in assay [8] is Transcription factor E2F1 (Homo sapiens) (UniProt Q01094). As to the kind of experiment: ATG_E2F_CIS: Attagene CIS-FACTORIAL HepG2 Assay for human E2F Transcription Factor 1 (AID 2282935). As to conditions: HepG2 Attagene cis-reporter, E2F reporter RNA transcripts; actives raise or lower the signal. The gist of the method: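 Measures reporter transcript levels via RT-PCR with capillary electrophoresis detection in HepG2 cells harboring cis-regulated reporter units; 24 h post-dose; bidirectional curve fitting with DMSO as baseline.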

Assay [9] is described as follows: ATG_E_Box_CIS: Attagene CIS-FACTORIAL HepG2 Assay for human Enhancer Box (E-box) (AID 2282936). As to conditions: HepG2 E-box cis-reporter transcription, actives raise or lower the signal. In short, it runs like this: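 First, HepG2 cells receive multiple cis-regulated reporter constructs by transient transfection. Next, chemicals are applied for 24 h. Finally, reporter mRNA is quantified via RT-PCR and capillary electrophoresis, with DMSO as baseline.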

Assay [10] in a line: ATG_M_61_CIS: Attagene CIS-FACTORIAL HepG2 Assay for M61 Transcription Factor (Internal Marker) (AID 2282937). As to conditions: HepG2 Attagene CIS-FACTORIAL M61 internal marker reporter; actives raise or lower the signal. The gist of the method:
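HepG2 cells transiently transfected with cis-element-driven multiple reporter transcription units, dosed for 24 h. Reporter mRNA measured by RT-PCR, 6-FAM primer-extension labelling, HpaI digestion and capillary electrophoresis; bidirectional fit versus DMSO baseline.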

Assay [11] can be described thus: ATG_EGR_CIS: Attagene CIS-FACTORIAL HepG2 Assay for human Early Growth Response 1 (EGR1) (AID 2282938). Conditions: HepG2 Attagene CIS-FACTORIAL EGR reporter mRNA; actives raise or lower the signal. The gist of the method:
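HepG2 cells transiently transfected with cis-promoter-driven multiplexed reporter transcription units; reporter mRNA measured 24 h after compound dosing by RT-PCR, 6-FAM primer extension, HpaI digestion and capillary electrophoresis. Bidirectional fit versus DMSO baseline.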

A short description of assay [12]: ATG_M_19_CIS: Attagene CIS-FACTORIAL HepG2 Assay for M19 Transcription Factor (Internal Marker) (AID 2282939). As to conditions: HepG2 Attagene CIS-FACTORIAL M19 internal marker reporter; actives raise or lower the signal. The gist of the method:
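HepG2 cells transiently transfected with cis-regulated multiple reporter transcription units were dosed for 24 h; reporter mRNA was quantified by RT-PCR, 6-FAM primer-extension labelling, HpaI digestion and capillary electrophoresis, with bidirectional fitting against DMSO baseline.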

Assay [13] can be described thus: ATG_ERE_CIS: Attagene CIS-FACTORIAL HepG2 Assay for Estrogen Response Element (ERE) (AID 2282940). Conditions: HepG2 ERE cis-reporter, Attagene RNA transcript; actives raise or lower the signal. In short, it runs like this:
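HepG2 cells transiently transfected with cis-promoter-driven multiplexed reporter transcription units report endogenous TF activity. After 24 h compound exposure, reporter mRNA is quantified by RT-PCR with capillary electrophoresis fluorescence; bidirectional fitting versus DMSO baseline.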

Assay [14] can be described thus: ATG_Ets_CIS: Attagene CIS-FACTORIAL HepG2 Assay for human Erythroblast Transformation Specific (ETS) (AID 2282941). Conditions: HepG2 ETS cis-reporter transcription, actives raise or lower the signal. In short, it runs like this: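 After transient cis-reporter transfection, HepG2 cells receive test chemical for 24 h. Reporter mRNA levels, measured by RT-PCR and capillary electrophoresis fluorescence, are analysed bidirectionally relative to the DMSO baseline.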

Assay [15] has as its target Hepatocyte nuclear factor 3-beta (Homo sapiens) (UniProt Q9Y261). As to the kind of experiment: ATG_FoxA2_CIS: Attagene CIS-FACTORIAL HepG2 Assay for human Forkhead box A2 (FOXA2) (AID 2282942). As to conditions: HepG2 cis-reporter transcription factor activity, 24 h; actives raise or lower the signal. The gist of the method: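 HepG2 cells transiently transfected with multiple cis-regulated reporter transcription units, dosed for 24 h. Reporter mRNA measured by RT-PCR, 6-FAM labelling, HpaI digestion and capillary electrophoresis; bidirectional fitting against DMSO baseline.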

A short description of assay [16]: ATG_FoxO_CIS: Attagene CIS-FACTORIAL HepG2 Assay for human Forkhead box O (FoxO) (AID 2282943). Conditions: HepG2 Attagene cis-reporter, FoxO element, mRNA; actives raise or lower the signal. In short, it runs like this: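 HepG2 cells transiently transfected with cis-element-driven reporter units report endogenous FoxO activity. After 24 h chemical exposure, reporter mRNA quantified by RT-PCR, fluorescent labeling, HpaI digestion and capillary electrophoresis; bidirectional fit versus DMSO.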

Assay [17] in a line: ATG_GATA_CIS: Attagene CIS-FACTORIAL HepG2 Assay for human GATA Binding Protein (AID 2282944). As to conditions: HepG2 GATA cis-element reporter, Attagene multiplex mRNA; actives raise or lower the signal. The gist of the method:
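HepG2 cells transiently transfected with multiplexed cis-element reporter units reflecting endogenous transcription factor activity; reporter mRNA measured after 24 h dosing by RT-PCR, 6-FAM labeling, HpaI digestion and capillary electrophoresis. Bidirectional fitting versus DMSO baseline.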

Assay [18] is described as follows: ATG_GLI_CIS: Attagene CIS-FACTORIAL HepG2 Assay for human Zinc Finger Protein GLI1 (AID 2282945). Conditions: HepG2, Attagene cis-factorial reporter mRNA, GLI element; actives raise or lower the signal. The gist of the method: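 Transiently transfected HepG2 cells report endogenous transcription factor activity via cis-element-driven reporter units. After 24 h compound exposure, reporter mRNA was measured by RT-PCR with capillary electrophoresis; bidirectional fitting against DMSO baseline.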

Assay [19] deals with Retinoic acid receptor alpha (Homo sapiens) (UniProt P10276). As to the kind of experiment: ATG_DR5_RAR_CIS: Attagene CIS-FACTORIAL HepG2 Assay for human Retinoic Acid Receptor Alpha (RARE), DR5 submotif (AID 2282934).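 As to AC50: reporter responds to endogenous RAR alpha beta and gamma in HepG2 not RARA alone.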 As to conditions: HepG2 Attagene cis-factorial RARE DR5 reporter, mRNA; actives raise or lower the signal. The gist of the method:
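HepG2 cells transiently transfected with multiplexed reporter units; DR5 cis-element drives reporter through endogenous transcription factors. After 24 h dosing, reporter mRNA quantified by RT-PCR, fluorescent labeling, HpaI digestion and capillary electrophoresis; bidirectional fitting versus DMSO.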

Molecules are shown by their SMILES. Active and inactive are the calls of the source. The calls were made as follows: active = hit-call score of the fitted dose curve at least 0.9, where 1 is the maximum; inactive = score below 0.9.

Transcription factor E2F1 (Homo sapiens), sequence (Q01094 whole entry, looked up): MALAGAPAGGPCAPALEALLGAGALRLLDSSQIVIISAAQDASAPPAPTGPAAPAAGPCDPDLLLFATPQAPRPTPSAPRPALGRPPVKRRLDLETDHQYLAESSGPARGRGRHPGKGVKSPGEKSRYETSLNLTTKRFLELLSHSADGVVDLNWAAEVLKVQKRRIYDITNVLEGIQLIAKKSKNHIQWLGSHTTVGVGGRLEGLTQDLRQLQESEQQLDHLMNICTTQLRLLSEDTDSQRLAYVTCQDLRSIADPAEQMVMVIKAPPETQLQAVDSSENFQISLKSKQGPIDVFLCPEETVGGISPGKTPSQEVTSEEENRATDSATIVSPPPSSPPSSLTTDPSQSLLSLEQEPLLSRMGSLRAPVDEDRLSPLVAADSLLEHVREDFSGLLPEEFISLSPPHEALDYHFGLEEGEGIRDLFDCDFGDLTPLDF
Aryl hydrocarbon receptor (Homo sapiens), sequence (P35869 whole entry, looked up): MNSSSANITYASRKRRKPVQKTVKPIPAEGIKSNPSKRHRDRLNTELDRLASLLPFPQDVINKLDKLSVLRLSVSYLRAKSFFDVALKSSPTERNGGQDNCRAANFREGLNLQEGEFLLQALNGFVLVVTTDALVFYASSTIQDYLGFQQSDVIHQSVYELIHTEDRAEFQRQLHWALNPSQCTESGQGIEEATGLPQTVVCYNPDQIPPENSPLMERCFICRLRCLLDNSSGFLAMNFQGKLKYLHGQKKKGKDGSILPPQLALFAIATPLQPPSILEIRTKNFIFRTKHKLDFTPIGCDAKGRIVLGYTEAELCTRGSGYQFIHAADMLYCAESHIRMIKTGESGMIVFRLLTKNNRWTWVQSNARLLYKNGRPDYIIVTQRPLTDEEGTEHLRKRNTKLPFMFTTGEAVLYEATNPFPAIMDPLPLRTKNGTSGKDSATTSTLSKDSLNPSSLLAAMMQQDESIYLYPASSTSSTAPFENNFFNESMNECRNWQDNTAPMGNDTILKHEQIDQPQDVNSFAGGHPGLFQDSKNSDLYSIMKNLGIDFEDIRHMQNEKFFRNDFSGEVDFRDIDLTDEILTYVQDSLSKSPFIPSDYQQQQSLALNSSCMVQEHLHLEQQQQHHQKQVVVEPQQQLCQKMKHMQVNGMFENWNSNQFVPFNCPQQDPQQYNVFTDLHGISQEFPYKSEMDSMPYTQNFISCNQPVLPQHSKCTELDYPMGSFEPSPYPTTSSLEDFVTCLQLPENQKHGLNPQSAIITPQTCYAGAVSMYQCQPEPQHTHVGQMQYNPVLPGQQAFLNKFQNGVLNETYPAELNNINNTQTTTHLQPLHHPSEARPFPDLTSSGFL
Hepatocyte nuclear factor 3-beta (Homo sapiens), sequence (Q9Y261 whole entry, looked up): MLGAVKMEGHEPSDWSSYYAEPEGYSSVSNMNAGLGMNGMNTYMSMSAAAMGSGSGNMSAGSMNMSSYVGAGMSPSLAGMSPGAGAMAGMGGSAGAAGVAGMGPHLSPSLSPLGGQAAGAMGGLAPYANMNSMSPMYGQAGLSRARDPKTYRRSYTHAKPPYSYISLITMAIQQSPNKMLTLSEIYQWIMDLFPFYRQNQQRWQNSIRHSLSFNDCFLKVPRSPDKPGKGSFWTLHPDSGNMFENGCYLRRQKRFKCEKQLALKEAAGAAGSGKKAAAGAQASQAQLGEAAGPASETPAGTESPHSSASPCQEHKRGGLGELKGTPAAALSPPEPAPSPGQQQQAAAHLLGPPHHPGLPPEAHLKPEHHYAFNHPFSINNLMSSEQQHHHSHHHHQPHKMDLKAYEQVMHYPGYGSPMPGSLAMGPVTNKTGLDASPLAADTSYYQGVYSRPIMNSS
Retinoic acid receptor alpha (Homo sapiens), sequence (P10276 whole entry, looked up): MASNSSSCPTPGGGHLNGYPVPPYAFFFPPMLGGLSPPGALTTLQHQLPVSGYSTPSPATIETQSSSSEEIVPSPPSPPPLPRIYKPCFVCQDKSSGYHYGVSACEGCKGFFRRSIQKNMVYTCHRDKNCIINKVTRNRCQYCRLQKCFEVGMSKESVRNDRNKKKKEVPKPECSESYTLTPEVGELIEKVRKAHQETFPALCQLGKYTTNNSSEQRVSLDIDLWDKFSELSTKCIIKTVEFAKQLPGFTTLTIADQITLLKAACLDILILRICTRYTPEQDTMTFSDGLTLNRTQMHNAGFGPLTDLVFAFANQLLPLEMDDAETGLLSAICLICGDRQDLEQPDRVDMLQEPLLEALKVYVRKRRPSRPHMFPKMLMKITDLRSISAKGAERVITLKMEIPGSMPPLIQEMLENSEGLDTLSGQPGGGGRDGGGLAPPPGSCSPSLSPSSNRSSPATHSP
CCAAT/enhancer-binding protein beta (Homo sapiens), sequence (P17676 whole entry, looked up): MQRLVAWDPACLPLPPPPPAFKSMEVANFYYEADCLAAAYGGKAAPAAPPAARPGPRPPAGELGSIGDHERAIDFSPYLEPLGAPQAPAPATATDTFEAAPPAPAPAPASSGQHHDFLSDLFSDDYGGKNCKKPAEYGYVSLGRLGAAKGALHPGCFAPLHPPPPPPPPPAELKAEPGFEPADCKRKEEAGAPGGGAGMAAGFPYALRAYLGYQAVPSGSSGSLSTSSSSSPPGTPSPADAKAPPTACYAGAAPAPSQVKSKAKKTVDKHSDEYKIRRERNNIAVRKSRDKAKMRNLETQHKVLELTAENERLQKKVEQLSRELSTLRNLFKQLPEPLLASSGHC

Turning to `OCC1CO1` (stereo not drawn), the call in assay [1], in assay [2], in [3], in assay [4], in assay [5] and in assay [6] was inactive. Also, the call in assay [7], in assay [8], in assay [9], in [10], in assay [11] and in assay [12] was inactive. Besides, the compound was classed as inactive in [13], in assay [14], in assay [15], in assay [16], in [17] and in assay [18].

With `Cc1ccc(C(=O)Cl)cc1`, the call in [1], in assay [2], in [3], in assay [4], in assay [5] and in [6] was inactive. The compound was classed as inactive in assay [7], in [19], in assay [8], in [9], in assay [10] and in assay [11]. Moreover, the outcome in assay [12], in assay [13], in assay [14], in [15], in assay [16] and in assay [17] was inactive. In addition, in assay [18], the result was inactive.

By AC50 is commonly meant the concentration at which the activity in the assay is half-maximal. With `CO/N=C(/C(=O)OC)c1ccccc1COc1ccccc1C`, the compound was classed as inactive in assay [1], in [2], in assay [4], in [7], in assay [8] and in [12]. For the same compound, the compound was called inactive in [14], in assay [15], in assay [16], in [17] and in assay [18]. Further, the concentration at half-maximal activity (AC50) in assay [3] was 23.2 µM (active); in assay [5] it was 22.9 µM (active); in assay [6] it was 8.54 µM (active); in [19], 5.62 µM (active); in assay [9], 100 µM (active); in assay [11], 43 µM (active). The AC50 in assay [13] was 42.9 µM (active).

In the case of `CC(=O)c1ccc(-c2ccccc2)cc1`, the call in assay [1], in assay [2], in assay [3], in assay [4], in [6] and in assay [7] was inactive. Further, the compound was classed as inactive in [19], in [8], in assay [9], in assay [10], in assay [11] and in assay [12]. In addition, the outcome in assay [14], in assay [15], in assay [16], in [17] and in assay [18] was inactive. Moreover, the AC50 in [5] was 56.5 µM (active); in [13], 6.56 µM (active).

For the compound `Cc1ccc2c(c1N)C(=O)c1ccccc1C2=O`, the compound was classed as inactive in assay [1], in assay [2], in assay [3], in [4], in assay [7] and in assay [19]. Besides, the outcome in assay [8], in [9], in [10], in assay [11], in assay [12] and in [14] was inactive. Also, the result in assay [15], in assay [16], in assay [17] and in assay [18] was inactive. The AC50 in assay [5] is 4.15 µM (active); in assay [6], 150 µM (active); in assay [13], 5.24 µM (active).

The values above are taken from PubChem BioAssay (EPA / NIEHS).
